Drawing on PubChem BioAssay AID624415 (National Center for Advancing Translational Sciences (NCATS), 2012), this text covers activity change, negative = inhibition for 42 compounds.

The campaign covered roughly 390,000 compounds. About 60 (0.02%) were called active. For the sample, actives were picked, then their nearest neighbours and some compounds at random. Unmarked numbers belong to inactive results. Rule as the data show it: active = activity change below about -50%; inconclusive = between about -30% and that limit; inactive = weaker than that.
% is scaled to controls: 0 for no effect and ±100 for the full control effect.

Mucolipin-1 (Homo sapiens), sequence (Q9GZU1 whole entry, looked up, the tested form may be a part): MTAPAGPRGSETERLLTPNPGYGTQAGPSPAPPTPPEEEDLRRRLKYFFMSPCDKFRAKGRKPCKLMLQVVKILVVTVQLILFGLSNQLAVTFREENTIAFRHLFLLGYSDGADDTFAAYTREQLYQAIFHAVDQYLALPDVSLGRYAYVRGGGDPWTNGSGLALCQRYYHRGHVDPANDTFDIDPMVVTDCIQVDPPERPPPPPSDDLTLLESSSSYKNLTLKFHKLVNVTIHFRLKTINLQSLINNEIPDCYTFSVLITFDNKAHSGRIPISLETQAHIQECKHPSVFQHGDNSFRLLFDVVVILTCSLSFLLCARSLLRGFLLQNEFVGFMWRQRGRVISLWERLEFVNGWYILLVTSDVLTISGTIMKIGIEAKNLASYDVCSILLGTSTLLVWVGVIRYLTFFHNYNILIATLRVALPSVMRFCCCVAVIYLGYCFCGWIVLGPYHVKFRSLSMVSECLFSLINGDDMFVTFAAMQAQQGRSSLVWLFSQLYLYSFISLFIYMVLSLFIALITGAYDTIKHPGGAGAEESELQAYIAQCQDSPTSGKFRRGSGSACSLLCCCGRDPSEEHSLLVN

For the experiment, the target named is Mucolipin-1 (Homo sapiens) (UniProt Q9GZU1). Put plainly: qHTS for Inhibitors of the Human Mucolipin Transient Receptor Potential 1 (TRPML1). Conditions: TRPML1-inducible cells, Ca2+ dye fluorescence, FDSS; active compounds read low; inhibition of EC80 agonist-evoked calcium signal. The source says:
Mutations of human Mucolipin transient receptor potential 1 (TRPML1) cause type IV mucolipidosis (ML4), a devastating neurodegenerative disease in young children. […] Currently, there is no treatment for ML4. […] Under physiological conditions, TRPMLs regulate membrane trafficking by transducing information about PI(3,5)P2 levels into changes in juxtaorganellar Ca2+, thereby triggering membrane fusion/fission events in the late endocytic pathways (endolysosomal trafficking). In addition, TRPML1 mediates release of Fe2+ from late endosomes and lysosomes, which is essential for cellular iron metabolism. Thus, impaired ion (Ca2+ and Fe2+) homeostasis underlies lysosomal dysfunction and ML4 phenotypes. In ML4 cells, the problem is twofold. First, defective Ca2+-dependent membrane trafficking due to TRPML1-deficiency causes accumulation of lipids and other bio-materials in the lysosome. The second strike comes from the lysosomal iron overload (due to impairment of TRPML1's Fe2+ conductivity), which converts the accumulated materials into the nondegradable (resistant to lysosomal degradation) lipofuscin (also called aging pigment) in the lysosome. Lipofuscin accumulation dramatically compromises the functions of lysosomes.
Niemann-Pick type C (NPC) disease is another lysosome storage disease (LSD) with severe neurodegeneration during the childhood. Currently, there is no cure for NPC. […] Thus, TRPML1 is likely to be an essential regulator of lysosome ion homeostasis. We specifically hypothesize that stimulating TRPML1's Fe2+/Ca2+ channel activity in the lysosome using synthetic agonists can alleviate neurodegeneration associated with ML4 or NPC.
To this end, a high throughput screen was developed in a miniaturized format to screen against the Molecular Libraries Small Molecule Repository (MLSMR) to find small molecules that act either as inhibitors or agonist against the TRPML1 channel.
NIH Chemical Genomics Center [NCGC]
NIH Molecular Libraries Probe Centers Network [MLPCN]
Assay Submitter (PI): Haoxing Xu, University of Michigan Ann Arbor
TRPML1-DL cells are dissociated from flasks, counted and, brought up to a density of 500,000 cells per mL of media containing a 1X Tet inducer. Using a Multidrop Combi, 3 uL of this cell solution is dispensed to each well of a 1536 TC treated, black, clear bottom hi base plate for a final cell density of 1,500 cells per well. The assay plates are incubated overnight (approximately 16 hours) at 37 degrees C and 5% CO2. Using a Multidrop Combi, 2 uL of ABD Ca8 no wash dye plus quencher is added to each well. The assay plates incubate at room temperature in the dark for 45-90 minutes. The assay plate is read on the FDSS using the following protocol: 10 second baseline read, 23 nL of compounds and controls are added using 1536 pintool, agonist read for 110 seconds, 1 uL EC80 addition (4 uM final 54-4 diluted in media), antagonist read for 110 seconds.
On the technique in general: In qHTS, concentration-response curves come from the screen itself.
Consider `Cn1c(=O)c(=O)n(C)c2cc(NC(=O)c3ccccc3Br)ccc21`, for which the activity change, negative = inhibition is 18.3%.

With `COC(=O)c1ccc(NC(=O)c2cnn(-c3ccc(Cl)cc3)c2C2CCN(C(=O)OC(C)(C)C)CC2)cc1`, the activity change, negative = inhibition is -3.85%. To `COC(=O)c1ccccc1NC(=O)Cn1c(=O)n(-c2cccc(C(F)(F)F)c2)c(=O)c2c(C)c(C)sc21` belongs -25.8%. With `CCc1ccc(CNC(=O)C2CCN(c3nn4cc(-c5ccc(F)cc5)nc4s3)CC2)cc1` the figure was 20.9%.

Consider `COc1ccccc1-c1nnc(C2CCN(C(=O)c3ccc(Cl)cc3)CC2)o1`, for which the activity change, negative = inhibition is -16.2%. To `Cn1nnc2c(N3CCN(c4ccccc4)CC3)ncnc21` belongs -12.6%; to `COc1c(Cl)cc(C(=O)N(Cc2ccccc2F)C2CCS(=O)(=O)C2)cc1Cl` (configuration not stated), -13.9%. With `Cc1cccc(C(=O)N2c3nc(-c4ccco4)nn3C3(CCCCC3)[C@@H]3CCCC[C@@H]32)c1` the figure was -0.973%; with `COc1ccc(S(=O)(=O)c2c(Nc3cccc(Cl)c3)sc(C(=O)c3ccccc3)c2N)cc1`, 17%.

Turning to `Cn1c(C(=O)N2CCC(C(=O)N3CCN(c4ccccc4)CC3)CC2)cc2sccc21`, the activity change, negative = inhibition is -0.29%. Consider `CCn1c(C(=O)Nc2cc(Cl)ccc2C)cc2sc(Cl)cc21`, for which the activity change, negative = inhibition is 16.9%. `CCC(=O)N1CCc2cc(Br)cc(S(=O)(=O)Nc3ccc(C)cc3C)c21`: the activity change, negative = inhibition was 11.5%. As for `Cn1cc(S(=O)(=O)N2CCCCCC2)cc1C(=O)N1CCN(c2ccc(F)cc2)CC1`, the activity change, negative = inhibition is -18.5%. In the case of `C=C1CCN(C(CC(C)C)C(=O)N2CCOCC2)S(=O)(=O)c2ccccc21` (configuration not stated), the activity change, negative = inhibition was -14.1%. For `CCC(Sc1nnc(-c2ccc(OC)cc2)c(-c2ccc(OC)cc2)n1)C(=O)NC1CCCCC1` (configuration not stated), the activity change, negative = inhibition was -8.91%. As to `CCOC(=O)c1ccc(-c2ccc(/C=C(\C#N)C(=O)Nc3ccc(OCC)cc3)o2)cc1`, the activity change, negative = inhibition is 10.3%. Take `CC(=O)Nc1ccc(NC(=O)CCCc2nc(-c3ccc(C(C)(C)C)cc3)no2)cc1`: the activity change, negative = inhibition was -23.6%. Consider `CCCS(=O)(=O)c1c(Nc2ccccc2C)sc(C(=O)c2ccccc2)c1N`, for which the activity change, negative = inhibition is 6.08%. With `Cc1ccc(SCC(CC(C)C)N2CCN(CCc3ccccc3)CCC2=O)cc1` (configuration not stated), the activity change, negative = inhibition is 35%.

For the compound `Cc1ccccc1C(=O)NCc1nc(-c2ccc(Cl)cc2)no1`, the activity change, negative = inhibition is -1.57%. With `Cc1ccc(Nc2c(-c3ccc(N(C)C)cc3)nc3nc[nH]n23)cc1` the figure was -8.37%; with `Cc1ccc(OCCSc2nc(C)c(Cc3ccccc3)c(=O)[nH]2)cc1`, -16.6%. `CCc1nnc(SCc2nc(-c3cccc(C)c3)oc2C)c2cc3sc(C)cc3n12`: the activity change, negative = inhibition is -4.34%. `Cc1cc(O)c(C(c2ccccc2)N2CCN(c3ccccc3F)CC2)c(=O)n1Cc1ccco1` (configuration not stated): the activity change, negative = inhibition was 19%.

`COC(=O)CCc1ccccc1S(=O)(=O)N(CCC(=O)OC)Cc1ccccc1`: the activity change, negative = inhibition is -2.45%. With `Cc1ccccc1OCc1nc2c3cnn(-c4ccccc4F)c3ncn2n1` the figure was -5.46%; with `COc1cccc(CNC(=O)CCc2nc(-c3ccc(C)cc3)no2)c1`, 15.3%.

On to `COc1ccc(NC(=O)c2cc3cc(C)ccc3n2C)cc1`, for which the activity change, negative = inhibition is -10.1%.

With `COC(=O)c1ccc(-c2nc3cc(NC(C)=O)ccc3o2)cc1`, the activity change, negative = inhibition was 12.1%.

Turning to `CC(=O)Nc1ccc(NC(=O)C2CCCN(S(=O)(=O)c3ccc4c(c3)CCCC(=O)N4)C2)cc1` (configuration not stated), the activity change, negative = inhibition was -7.84%. As to `Cc1ccc(NC(=O)Cc2ccc(NC(=O)N3CCCCc4ccccc43)cc2)cc1`, the activity change, negative = inhibition is 8.17%.

In the case of `COc1ccc(NC(=O)CSc2nc3ccccc3n2CC(=O)N2CCCCC2C)cc1` (configuration not stated), the activity change, negative = inhibition is 9.59%. With `O=C(CSCc1cnn(-c2ccccc2)c1-n1cccc1)NCc1ccccc1Br` the figure was 2.1%; with `COc1cccc(CNC(=O)c2cc(=O)[nH]c3ccc(S(=O)(=O)N4CCCCC4)cc23)c1`, -1.14%; with `Cc1ccc(NC(=O)CSc2nc3c([nH]c4ccccc43)c(=O)n2-c2ccccc2)cc1Cl`, -8.82%. In the case of `O=C(COc1ccccc1)NCc1ccc2c(c1)CCN2C(=O)c1ccc(F)cc1`, the activity change, negative = inhibition was 25.6%. With `CNC(=O)[C@]1(C(F)(F)F)C[C@H](CCc2ccccc2)CCCO1`, the activity change, negative = inhibition is 7.15%.

On to `Cc1cccc(Cn2c(=O)n(CCC(=O)NCCc3ccc(Cl)cc3)c(=O)c3sccc32)c1`, for which the activity change, negative = inhibition is -20.1%. With `COc1ccc(N2CCN(C(=O)C3CCCN(C(=O)c4cc5sccc5n4C)C3)CC2)cc1` (configuration not stated) the figure was -10.9%; with `CCc1nc2onc(C)c2c(=O)n1CC(=O)O`, -8.95%; with `COc1ccc(Nc2ncc3c(n2)CCN(C(=O)OC(C)(C)C)C3)cc1`, -8.96%.

As for `Cc1ccc(-c2nn3c(=O)cc(CN4CCN(C(=O)Nc5cccc(C(F)(F)F)c5)CC4)nc3s2)cc1`, the activity change, negative = inhibition was -11.5%.
